The list is not random: actives were taken first. Their share in the collection is about 6.6%.
KB-V1 cytotox: KB-V1 MDR subline cytotoxicity; 400,000 compounds, 3.4% hits; Potency, µM (series often up to 46.1 µM), hits mostly cytotoxic; KB-V1 MDR cells viability, CellTiter-Glo, 72 h; note: % is set by controls: 0 for no effect and ±100 for the full control effect; nearly all actives have a fitted effect of over 60% in size
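Drug-selected KB-V1 cells, grown in DMEM lacking phenol red with 10% FBS, receive compound titrations; after three days at 37 degrees C, surviving cell ATP is quantified by CellTiter-Glo luminescence and responses normalized and curve-fitted.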
HT1080 IDH1KD tx: toxicity to HT-1080 IDH1 knockdown cells (counter line); HT-1080 IDH1 knockdown viability, ATP luminescence, 48 h; Potency, µM (top dose mostly 46.1 µM), inactives show at the top dose activity, negative = toxicity, most hits filed as cytotoxic; 360,000 compounds, 2% hits;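 note: 0% = DMSO wells and -100% = cell-free medium wells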
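Assay cells: HT-1080 with IDH1 knockdown, 750 per well, RPMI/5% FBS. Exposure: 48 h at 37 °C following 2 h pre-incubation. Read: CellTiter-Glo luminescence; fitted concentration-response, curve class assigned.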
HT1080NT lethal: kills 2HG-producing HT-1080-NT fibrosarcoma cells; AID 686970; 360,000 compounds, 1.6% hits; HT-1080-NT fibrosarcoma viability, CellTiter-Glo ATP luminescence, 48 h; Potency, µM (series often up to 46.1 µM), for inactives: at the top dose activity, negative = less viability, actives largely listed as cytotoxic;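 note: NT is the 2HG producing partner of a matched IDH1 knockdown line; 0% = DMSO-treated cells and -100% = media-only wells without cells; nearly all actives have a fitted effect of over 55% in size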
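Toxicity toward the 2HG-producing NT line was scored as %Activity, normalised to DMSO and no-cell wells, from CellTiter-Glo luminescence after 48 hours' treatment.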
KB-3-1 tox: kills parental KB-3-1 adenocarcinoma cells. KB-3-1 viability, CellTiter-Glo ATP luminescence, 72 h. Potency, µM (titrated, usually from 46.1 µM), most hits filed as cytotoxic. 400,000 compounds, 1.4% hits. AID 1347075; note: % is set by controls: 0 for no effect and ±100 for the full control effect; nearly all actives have a fitted effect of over 60% in size
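Viability of parental KB-3-1 cells, measured by CellTiter-Glo luminescence, followed a 72 h incubation at 37 °C with pinned compounds in phenol-red-free DMEM containing 10% FBS.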
TGFb SMAD3 inh: TGF-b pathway inhibition | Potency, µM (series often up to 46.1 µM), without a hit: at the top dose activity, negative = inhibition, actives largely listed as inhibitors | AID 588855 | 410,000 compounds, 1.2% hits | HepG2 CAGA-GFP TGF-b/SMAD3 reporter, GFP fluorescence, 18 h; TGF-beta stimulated, 500 pg/mL final; note: % is set by controls: 0 for no effect and ±100 for the full control effect; nearly all actives have a fitted effect of over 65% in size
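HEPG2 CAGA-GFP, 1000 cells/well; 2 h settle, 37 C; cpd via pin tool; TGF-b 500 pg/mL final; 18 h, 37 C; GFP imaging ex488/em500-530; %Activity normalised to -TGF-b and +DMSO controls; CRC fit, curve class.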
HepG2 tox: kills HepG2 cells in TGF-b inhibitor counter-screen | HepG2 CAGA-GFP viability, ATP luminescence, 18 h | Potency, µM (doses to about 46.1 µM), inactives show at the highest dose activity change, negative = cytotoxicity, most hits filed as cytotoxic | 410,000 compounds, 0.76% hits | AID 588856
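HepG2 CAGA-GFP cells (1000/well, DMEM with 1% FBS) received compound, then TGF-beta at 500 pg/mL final, and were incubated 18 hours at 37 degrees C. Viability was read by CellTiter-Glo luminescence. Media-only wells were set as complete cell-killing and DMSO as no toxicity.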
* hit, by the source's call; i = inactive; u = inconclusive; x = not tested or not shown. Calls come from the whole dose curve; as a rule, active = well fitted curve in the direction sought with a large enough effect; inconclusive = small, poorly fitted or top-dose-only effect, or another doubt; inactive = no such curve, though single readings can be large; an effect the other way counts as inactive or inconclusive. Potency is the fitted concentration of half-maximal effect.

SMILES	KB-V1 cytotox	HT1080 IDH1KD tx	HT1080NT lethal	KB-3-1 tox	TGFb SMAD3 inh	HepG2 tox
Cn1c(SCC(=O)N(Cc2ccccc2)C(C)(C)C)nc2ccccc21	20.6µM*	u	-26.7%	i	-7.6%	-3.8%
CC1=C(CC(=O)c2ccc(Cl)cc2)C(=O)c2ccccc2C1=O	16.4µM*	11.2µM*	u	u	12.6µM*	12.6µM*
Cc1cc(NC(=O)CS(=O)(=O)c2cn(Cc3ccccc3Cl)c3ccccc23)no1	u	u	u	i	u	-25.9%
Cc1ccc(NC(=O)CN2C(=O)NC3(CCC(C)CC3)C2=O)c(Cl)c1 (stereo not given)	18.4µM*	u	-8.1%	i	7.2%	-10.6%
C/C=C1\COC(C(=O)NCc2ccccn2)(C(F)(F)F)C=C1C=C(C)C (stereo not given)	x	x	x	x	-6.5%	-24.0%
CCOC(=O)Nc1nc(-c2ccccc2)c(C(=O)c2ccccc2)s1	1.16µM*	0.581µM*	0.581µM*	0.82µM*	u	8.0%
C/C(=N\NC(=O)Cc1ccc(Cl)cc1)c1ccccc1O	u	5.17µM*	u	u	u	-38.8%
CCS(=O)(=O)N1CCC(c2nc(-c3ccc(C(F)(F)F)cc3)no2)CC1	i	-15.2%	5.6%	6.51µM*	4.1%	-12.0%
O=C(OCC(=O)N1CCc2ccccc2C1)c1c(F)cccc1Cl	i	-1.0%	10.6%	i	11.0%	-1.1%
Cc1noc(C)c1COc1cccc(C(=O)Nc2ccc(Br)cc2F)c1	2.91µM*	u	u	6.51µM*	-22.7%	3.8%
Cc1ccc(CNC(=O)NC23CC4CC(CC(C4)C2)C3)cc1	i	15.9%	-0.4%	i	-1.8%	-11.3%
CC(C)CCCCCCNC(=S)Nc1ccc(S(=O)(=O)N2CCOCC2)cc1	8.2µM*	u	u	u	20µM*	-65.2%
Cc1nn(C)c2c1c(-c1ccccc1)cc(=O)n2CC(=O)NC(C)c1ccccc1 (stereo not given)	i	x	x	i	-7.8%	-2.7%
CN(C)c1ccc(CNC(=O)C2CCCN(S(=O)(=O)c3ccc4c(c3)CCCC(=O)N4)C2)cc1 (stereo not given)	x	x	x	x	u	-37.8%
O=C(NC1CCCCC1)C(c1ccco1)N(Cc1cccs1)C(=O)Cn1nnc2ccccc21 (stereo not given)	5.17µM*	-1.0%	u	i	-6.8%	0.0%
COc1cccc(C(=O)Oc2cc3c4c(c2)C(C)=CC(C)(C)N4C(=O)C3=O)c1	i	4.47µM*	7.08µM*	i	-22.4%	-2.0%
COc1ccc(C(=O)CCC(=O)Nc2cccc(Cl)c2)cc1	i	8.9%	-1.3%	i	-17.3%	1.2%
CCCc1cc(N2CCN(c3cc(Cl)ccc3C)CC2)n2cnnc2n1	u	x	x	u	-20.1%	4.9%
COc1ccc(-c2csc3ncnc(Nc4ccc(OC)c(OC)c4)c23)cc1	u	x	x	i	10µM*	-41.1%
O=C(N/N=C\c1ccc(-c2ccc([N+](=O)[O-])cc2)o1)c1ccc2c(c1)OCO2	i	11.1%	10.5%	i	-0.4%	4.8%
COc1cccc(-n2c(CN3CCN(c4cccc(C)c4)C(C)C3)nc3ccc([N+](=O)[O-])cc3c2=O)c1 (stereo not given)	i	-13.8%	-8.0%	i	-5.9%	-5.5%
COc1cccc(Oc2cnc(N)nc2-c2ccc(OC)cc2O)c1	2.59µM*	-74.7%	u	6.51µM*	-7.0%	1.1%
Cc1ccc2nc(/C(C#N)=C/c3ccc(-c4cccc(Cl)c4)o3)[nH]c2c1	i	x	x	i	-0.9%	8.91µM*
Cc1ccc2nc(-c3ccc(NC(=O)COc4ccc(Cl)c(C)c4)cc3)sc2c1	x	x	x	x	-0.8%	-13.7%
CC(C)(C)c1ccc(OCC(=O)N(Cc2ccco2)Cc2ccccc2F)cc1	x	x	x	x	u	-43.7%

Bioassay records: PubChem BioAssay, National Center for Advancing Translational Sciences (NCATS)
